The values below come from PubChem BioAssay (Tox21).

Where “and” joins values, the source holds several entries; their conditions need not be identical. Equal entries are not always repeated. Inconclusive results are not listed. More than one record can exist for a structure, and the calls need not agree. Calls of active or inactive are those of the source. Unless noted, the call rests on the fitted dose curve; in most records, active means well fitted curve in the direction sought with a large enough effect in the repeat runs; inconclusive means weak or mixed curves; inactive means no such curve, though single readings can be large; an effect the other way counts as inactive or inconclusive.

The nature of test [1]: qHTS assay to identify small molecule antagonists of the retinoid acid receptor (RAR) signaling pathway - cell viability counter screen (AID 1159551). Further: nearly all actives have a fitted effect of over 35% in size. Further: potency means the concentration at half of the fitted maximal effect. A digest of the protocol:
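ATP-based viability, C3RL4 cells, 6 h at 37 C with 1 uM final retinol co-added after compound; luminescence read 30 min post CellTiter-Glo, RT.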
(Quantitative high-throughput screening tests each substance at several concentrations.)

For test [2], the target named is Luciferin 4-monooxygenase (Photinus pyralis) (UniProt P08659). The test can be described thus: qHTS assay to identify small molecule inhibitors of firefly luciferase (AID 1224835). Further: series mostly up to about 120 µM; nearly all actives have a fitted effect of over 25% in size. A digest of the protocol:
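Inhibition of purified Photinus luciferase is measured by luminescence. Substrate levels (D-luciferin, ATP) sit at their KM values. Each compound is tested in a concentration series.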

Test [3] in a line: qHTS assay to identify small molecule agonists of the constitutive androstane receptor (CAR) signaling pathway - cell viability counter screen (AID 1224836). Further: nearly all actives have a fitted effect of over 45% in size. Further: potency means the concentration at half of the fitted maximal effect. A digest of the protocol:
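23 h treatment, 37 C, 5% CO2. Cell line: HepG2 stably expressing hCAR with a CYP2B6-2.2kb construct. Co-treatment: PK11195, 0.75 uM final. Read-out: CellTiter-Fluor fluorescence intensity.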

The nature of test [4]: qHTS assay to identify small molecule antagonists of the constitutive androstane receptor (CAR) signaling pathway - cell viability counter screen (AID 1224837). Further: nearly all actives have a fitted effect of over 45% in size. Further: potency means the concentration at half of the fitted maximal effect. A digest of the protocol:
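Cells are seeded, rested 4 hr at 37 C/5% CO2, dosed with compound (15-point series) and 50 nM CITCO, incubated a further 23 hr, and then CellTiter-Fluor reagent is added before fluorescence is read. The line is HepG2 with stable hCAR and CYP2B6-2.2kb.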

Test [5] deals with Nuclear receptor subfamily 1 group I member 3 (Homo sapiens) (UniProt Q14994). Put plainly: qHTS assay to identify small molecule antagonists of the constitutive androstane receptor (CAR) signaling pathway (AID 1224838).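 Further: HepG2 cells stably expressing hCAR with CYP2B6 luciferase reporter stimulated by CITCO; nearly all actives have a fitted effect of over 40% in size.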 Further: potency means the concentration at half of the fitted maximal effect. A digest of the protocol: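 Luminescence from a CYP2B6-2.2kb promoter reporter in hCAR-expressing HepG2 cells reflects CAR signaling. Cells received compounds at 15 concentrations and 50 nM CITCO (final), then incubated 24 h at 37 C/5% CO2.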
Sequence of Nuclear receptor subfamily 1 group I member 3 (Homo sapiens) (Q14994 whole entry, looked up): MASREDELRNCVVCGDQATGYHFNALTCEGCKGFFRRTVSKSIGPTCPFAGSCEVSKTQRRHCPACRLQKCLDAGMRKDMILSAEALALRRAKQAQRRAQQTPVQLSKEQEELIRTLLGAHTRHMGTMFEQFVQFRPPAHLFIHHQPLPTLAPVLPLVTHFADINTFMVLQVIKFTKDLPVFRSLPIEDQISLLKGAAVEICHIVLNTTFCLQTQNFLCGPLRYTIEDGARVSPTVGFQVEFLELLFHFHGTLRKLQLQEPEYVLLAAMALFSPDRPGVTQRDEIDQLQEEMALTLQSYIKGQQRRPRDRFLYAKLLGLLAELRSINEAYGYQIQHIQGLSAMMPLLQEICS

The target is the same in test [6]. Put plainly: qHTS assay to identify small molecule agonists of the constitutive androstane receptor (CAR) signaling pathway (AID 1224839). Further: nearly all actives have a fitted effect of over 15% in size. Further: potency means the concentration at half of the fitted maximal effect.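 On activation: HepG2 cells stably carrying human CAR and a CYP2B6 luciferase reporter; series mostly up to about 92 µM.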 A digest of the protocol: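 Compounds tested at 15 concentrations on HepG2 cells stably harbouring hCAR and CYP2B6-2.2kb reporter constructs, co-treated with PK11195 (0.75 uM final), 24 h at 37 C; luminescent reporter signal quantified.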

In test [7] the target is Thyrotropin receptor (Homo sapiens) (UniProt P16473). The test can be described thus: qHTS assay to identify small molecule agonists of the thyroid stimulating hormone receptor (TSHR) signaling pathway (AID 1224843; calls by dose curve; further: nearly all actives have a fitted effect of over 45% in size; further: potency means the concentration at half of the fitted maximal effect). A digest of the protocol: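 Agonist activity read as cAMP rise via d2/cryptate HTRF competition, 1 h room-temperature detection, in HEK293 cells expressing TSHR. Fifteen-point titrations, each run in triplicate, with a 30 min room-temperature incubation beforehand.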
Sequence of Thyrotropin receptor (Homo sapiens) (P16473 whole entry, looked up): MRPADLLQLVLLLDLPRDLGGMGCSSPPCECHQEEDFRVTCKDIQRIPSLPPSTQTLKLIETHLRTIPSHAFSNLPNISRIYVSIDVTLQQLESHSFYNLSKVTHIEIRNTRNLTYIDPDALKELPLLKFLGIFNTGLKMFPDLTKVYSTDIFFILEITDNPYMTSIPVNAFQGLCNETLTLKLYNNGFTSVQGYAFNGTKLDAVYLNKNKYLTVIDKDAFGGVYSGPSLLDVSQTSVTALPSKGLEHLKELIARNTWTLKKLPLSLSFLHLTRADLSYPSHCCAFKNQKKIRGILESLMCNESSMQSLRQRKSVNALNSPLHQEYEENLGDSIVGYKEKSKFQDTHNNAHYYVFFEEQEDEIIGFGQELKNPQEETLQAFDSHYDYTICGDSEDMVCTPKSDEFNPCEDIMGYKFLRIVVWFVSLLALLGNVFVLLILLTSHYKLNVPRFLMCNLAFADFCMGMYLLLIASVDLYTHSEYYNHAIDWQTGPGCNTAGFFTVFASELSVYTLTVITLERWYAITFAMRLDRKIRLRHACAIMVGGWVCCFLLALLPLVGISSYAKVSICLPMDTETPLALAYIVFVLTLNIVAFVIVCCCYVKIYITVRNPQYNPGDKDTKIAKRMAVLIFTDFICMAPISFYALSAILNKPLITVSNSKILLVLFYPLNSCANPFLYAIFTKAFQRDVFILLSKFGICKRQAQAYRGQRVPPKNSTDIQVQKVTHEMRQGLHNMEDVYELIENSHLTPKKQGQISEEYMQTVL

A short description of test [8]: qHTS assay to identify small molecule agonists of the hypoxia (HIF-1) signaling pathway - cell viability counter screen (AID 1224844; calls by dose curve; further: nearly all actives have a fitted effect of over 50% in size; further: potency means the concentration at half of the fitted maximal effect). A digest of the protocol:
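Viability counter screen: HRE-bla ME-180 cells plated 5 hrs before compound addition, treated 17 hrs at 37C and 5% CO2, then CellTiter-Glo added after the FRET reporter read; luminescence after 30 min.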

The nature of test [9]: qHTS assay to identify small molecule antagonists of the estrogen related receptor signaling pathway with the pleiotropic PPARgamma coactivator (PGC) from Tox21 10K library - cell viability counter screen (AID 1224840; active means well fitted cell-killing curve with a large enough effect in the repeat runs, not every such curve was filed as active; further: nearly all actives have a fitted effect of over 40% in size; further: potency means the concentration at half of the fitted maximal effect). A digest of the protocol: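 Cell viability is measured by CellTiter-Fluor fluorescence in PGC/ERR cells that receive compounds after a 6-hour attachment period and are then incubated 17.5 hours at 37 C.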

The nature of test [10]: qHTS assay to identify small molecule agonists of the estrogen related receptor signaling pathway with the pleiotropic PPARgamma coactivator (PGC) from Tox21 10K library (AID 1224842). Further: nearly all actives have a fitted effect of over 15% in size. A digest of the protocol: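 Luminescence from One-Glo (30 min, room temperature) measured after PGC/ERR cells had 18 h at 37 C with pinned compound (23 nL in DMSO). Cells had been seeded at 2,000 per well and pre-incubated 6 h.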

Test [11] is described as follows: qHTS assay to identify small molecule antagonists of the retinoic acid receptor (RAR) signaling pathway (AID 1159552; further: potency means the concentration at half of the fitted maximal effect; nearly all actives have a fitted effect of over 50% in size). A digest of the protocol: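 Test chemicals and DMSO controls were pin-transferred onto C3RL4 cells a day after seeding; retinol (1 uM final) followed at once. Luminescent reporter output was quantified after 6 hr of co-incubation and 30 min with detection reagent.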

The nature of test [12]: qHTS assay to identify small molecule agonists of the retinoic acid receptor (RAR) signaling pathway (AID 1159553). Further: potency means the concentration at half of the fitted maximal effect. A digest of the protocol:
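Quantitative high-throughput format: the Tox21 10K library was tested on C3RL4 RARE-luciferase cells for 6 hr at 37 C and 5% CO2, with luminescence measured after a 30 min room-temperature reagent step.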

Test [13] in a line: qHTS assay to identify small molecule antagonists of the estrogen related receptor (ERR) signaling pathway from Tox21 library - cell viability counter screen (AID 1224834). Further: potency means the concentration at half of the fitted maximal effect; nearly all actives have a fitted effect of over 30% in size. A digest of the protocol:
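Compounds in DMSO were pinned onto ERR cells that had been incubated for 6 h, and the plates were held at 37 C for 17.5 h. CellTiter-Fluor reagent was then added and fluorescence was measured after 30 min.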

Test [14] is described as follows: qHTS assay to identify small molecule antagonists of the estrogen related receptor signaling pathway with the pleiotropic PPARgamma coactivator (PGC) from Tox21 10K library (AID 1224841; call rule not given here; further: potency means the concentration at half of the fitted maximal effect; actives are mostly falling curves and most rising ones were filed inactive; nearly all actives have a fitted effect of over 50% in size). A digest of the protocol:
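Cells stably carrying the PGC/ERR reporter, seeded at 2,000 per well, received pin-transferred compounds 6 h post-plating. Exposure lasted 18 h at 37 C. Signal: One-Glo luminescence.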

Test [15] in a line: qHTS assay to identify small molecule agonists of H2AX (AID 1224845; active means well fitted activation curve with a large enough effect in the signal ratio in the repeat runs, not every such curve was filed as active; the % refers to the signal ratio; further: potency means the concentration at half of the fitted maximal effect). A digest of the protocol:
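Phospho-H2AX Ser139 measured by HTRF (ex 320 nm; em 665 and 620 nm) after 24 hr antibody incubation. Compounds, 15 concentrations, 0.76% DMSO, were applied to CHO-K1 cells for 3hr at 37C before lysis.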

Test [16] in a line: qHTS assay to identify small molecule antagonists of the estrogen related receptor (ERR) signaling pathway (AID 1224819; further: potency means the concentration at half of the fitted maximal effect; nearly all actives have a fitted effect of over 50% in size). A digest of the protocol: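 ERR reporter cell line (NTP) plated at 2,000 cells/well, settled 6 h at 37C/5% CO2, then exposed to LOPAC compounds for 18 h at 37C. One-Glo luciferase luminescence read after 30 min at room temperature.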
Test [17] is described as follows: qHTS assay to identify small molecule agonists of the estrogen related receptor (ERR) signaling pathway (AID 1224820). A digest of the protocol:
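After 6 h plating (2,000 cells/well) and 18 h compound treatment at 37 C, ERR cells were lysed with One-Glo and luminescence read after 30 min at room temperature.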

Test [18] relates to estrogen-related receptor alpha (ERRalpha) with PGC-1alpha coactivator, human. Put plainly: qHTS assay to identify small molecule antagonists of the estrogen related receptor signaling pathway with the pleiotropic PPARgamma coactivator (PGC) (AID 1224821; calls by dose curve). A digest of the protocol: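 Luminescence from One-Glo luciferase reagent (30 min, room temperature) measured after 18 h compound treatment at 37 °C. Cells carry the PGC/ERR reporter and were seeded 6 h prior to dosing.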

Test [19] is described as follows: qHTS assay to identify small molecule agonists of the estrogen related receptor signaling pathway with the pleiotropic PPARgamma coactivator (PGC) (AID 1224823). A digest of the protocol:
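Luminescence from One-Glo reagent (30 min, room temperature) was read after 18 h compound treatment at 37 C of PGC/ERR cells plated 6 h beforehand; compounds delivered in DMSO by pin tool.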

Sequence of Luciferin 4-monooxygenase (Photinus pyralis) (P08659 whole entry, looked up): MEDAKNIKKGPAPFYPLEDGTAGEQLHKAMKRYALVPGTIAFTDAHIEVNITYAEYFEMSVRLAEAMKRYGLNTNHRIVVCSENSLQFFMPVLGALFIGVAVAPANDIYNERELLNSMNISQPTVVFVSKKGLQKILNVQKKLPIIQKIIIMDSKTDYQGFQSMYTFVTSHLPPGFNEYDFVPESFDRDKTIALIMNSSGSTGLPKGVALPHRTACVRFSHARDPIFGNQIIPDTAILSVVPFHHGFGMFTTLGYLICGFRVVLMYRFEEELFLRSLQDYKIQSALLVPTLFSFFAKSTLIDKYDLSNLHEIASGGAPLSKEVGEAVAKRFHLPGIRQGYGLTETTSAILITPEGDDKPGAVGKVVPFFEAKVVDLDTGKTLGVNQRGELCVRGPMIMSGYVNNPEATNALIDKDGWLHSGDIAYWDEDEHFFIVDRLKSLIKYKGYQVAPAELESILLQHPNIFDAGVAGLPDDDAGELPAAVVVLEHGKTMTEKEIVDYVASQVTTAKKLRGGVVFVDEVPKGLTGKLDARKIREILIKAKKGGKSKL

Turning to `CCN(CC)c1c([N+](=O)[O-])cc(C(F)(F)F)c(N)c1[N+](=O)[O-]`, the Potency result in [1], in [2], in [3], in test [4], in [5] and in test [8] was “inactive” throughout. In addition, the Potency in [6] was 48.6 µM (active); in [7] it was 13.7 µM (active).

As for `CCOP(=S)(OCC)SCCS(=O)(=O)CC`, the Potency result in test [1], in [2], in test [3], in test [9], in test [10] and in test [8] was “inactive” in each case.

On to `C=CC(=O)OCC(COC(=O)C=C)(COC(=O)C=C)COC(=O)C=C`, for which the Potency in [11] is 13.7 µM (active); in [12], 1.93 µM (active); in test [13], 9.69 µM (active); in test [3] it was 15.4 µM (active); in test [4], 8.63 µM (active); in [5], 8.63 µM (active). Further, the Potency is 5.45 µM (active) in test [9], 13.7 µM (active) in test [14], 8.63 µM (active) in test [7] and 6.92 µM (active) in [8]. The Potency entry in [2], in test [6] and in test [10] was “inactive” each time.

Consider `O=C/C(Cl)=C(/Cl)C(=O)O`, for which the Potency result in [1], in [2], in test [3], in test [4], in test [5] and in test [6] was “inactive” in each case. The Potency entry in test [9], in test [10] and in [7] was “inactive” each time.

Turning to `CC(C)N1C(=O)N(c2ccccc2)CSC1=NC(C)(C)C`, the Potency entry in [1], in test [2], in [4], in test [5], in test [10] and in test [7] was “inactive” in each case. The Potency in [6] was 24.3 µM (active).

As for `COc1cc(C=O)cc2c1[C@H](COC(N)=O)[C@]1(OC(C)=O)ON2C[C@H]2[C@@H]1N2C(C)=O`, the Potency result in test [1], in test [2], in test [6], in test [9], in test [10] and in test [7] was “inactive” throughout. Moreover, the Potency is 0.611 µM (active) in test [3]; 0.433 µM (active) in [4]; 0.0486 µM (active) in [5]; 1.93 µM (active) in [14]; 3.89 µM (active) in test [8]; 63.5 µM (active) in test [15].

On to `CC(=O)[O-].CC(=O)[O-].[Hg+2]`, for which the Potency in [1] is 4.33 µM (active); in test [13], 3.86 µM (active); in test [3] it was 7.7 µM (active); in [4], 4.86 µM (active); in test [9], 2.73 µM (active); in test [8], 3.47 µM (active).

For the molecule `O=c1[nH]c2ccccc2n1C1CCN(CCCC(c2ccc(F)cc2)c2ccc(F)cc2)CC1`, the Potency was 61.1 µM (active) in test [11]; 11.9 µM (active) in test [16]; 16.2 µM (active) in test [18]; 30.6 µM (active) and 26.6 µM (active) in test [13]; 54.5 µM (active) in [3]; 24.3 µM (active) and inactive in test [9]. Besides, the Potency in [14] is 27.3 µM (active) and 26.6 µM (active); in [8], 21.9 µM (active). Besides, the Potency result in test [12], in test [2], in test [10], in test [7] and in [15] was “inactive” throughout. Also, the result in test [17] and in test [19] was inactive.
